Results on 15 sequences are retold here after article PMC3218832.

Among the targets are RELARELA (p65 homodimer) (Homo sapiens, UniProt Q04206 1-307); p50p50 homodimer (Homo sapiens, UniProt P19838 7-356); RELB subunit;p50 subunit (Homo sapiens;Homo sapiens, UniProt Q01201;P19838 120-401;7-356).
Test in all cases: protein binding microarray; high values mean tight binding
What all share (conditions): dsDNA, one strand shown

A further test has as its target T1, p52p52 homodimer (Homo sapiens, UniProt Q00653 4-332).
T1 sequence: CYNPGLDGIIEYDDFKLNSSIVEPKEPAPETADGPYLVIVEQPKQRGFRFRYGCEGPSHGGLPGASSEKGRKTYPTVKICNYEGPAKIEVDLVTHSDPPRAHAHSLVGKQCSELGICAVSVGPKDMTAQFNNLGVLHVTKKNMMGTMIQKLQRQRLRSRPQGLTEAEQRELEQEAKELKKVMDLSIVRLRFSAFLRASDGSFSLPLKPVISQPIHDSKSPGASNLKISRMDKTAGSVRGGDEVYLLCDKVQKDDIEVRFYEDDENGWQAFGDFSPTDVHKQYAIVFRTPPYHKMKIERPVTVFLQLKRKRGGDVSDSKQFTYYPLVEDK

The target of test [1] is RELA (p65) subunit of heterodimer;p50 subunit (Homo sapiens;Homo sapiens, UniProt Q04206;P19838 1-307;7-356).
RELA (p65) subunit of heterodimer;p50 subunit, sequence (Q04206 1-307, chain 1 of 2): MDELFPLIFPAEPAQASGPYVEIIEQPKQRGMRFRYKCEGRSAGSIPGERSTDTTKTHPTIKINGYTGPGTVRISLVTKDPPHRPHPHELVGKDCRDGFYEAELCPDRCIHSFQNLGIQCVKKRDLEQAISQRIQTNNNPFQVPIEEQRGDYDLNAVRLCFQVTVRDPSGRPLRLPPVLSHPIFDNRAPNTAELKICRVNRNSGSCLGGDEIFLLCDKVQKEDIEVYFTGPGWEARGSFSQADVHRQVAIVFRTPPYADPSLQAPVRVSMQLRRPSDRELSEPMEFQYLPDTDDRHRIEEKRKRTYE
RELA (p65) subunit of heterodimer;p50 subunit, sequence (P19838 7-356, chain 2 of 2): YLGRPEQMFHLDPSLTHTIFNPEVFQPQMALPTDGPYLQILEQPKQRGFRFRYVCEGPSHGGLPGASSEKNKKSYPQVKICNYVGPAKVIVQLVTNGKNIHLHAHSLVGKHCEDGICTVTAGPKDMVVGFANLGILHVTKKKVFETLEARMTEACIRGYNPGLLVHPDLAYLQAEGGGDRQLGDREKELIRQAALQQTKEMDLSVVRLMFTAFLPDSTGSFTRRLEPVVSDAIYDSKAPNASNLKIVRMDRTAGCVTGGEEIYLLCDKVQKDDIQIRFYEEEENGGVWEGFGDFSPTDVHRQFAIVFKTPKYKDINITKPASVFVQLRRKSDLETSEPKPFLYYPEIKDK
For test [2], the target named is RELA (p65) subunit of heterodimer;p52 subunit (Homo sapiens;Homo sapiens, UniProt Q04206;Q00653 1-307;4-332).
In the next test the target is T2, RELB subunit;p52 subunit (Homo sapiens;Homo sapiens, UniProt Q01201;Q00653 120-401;4-332).
T2 sequence 1: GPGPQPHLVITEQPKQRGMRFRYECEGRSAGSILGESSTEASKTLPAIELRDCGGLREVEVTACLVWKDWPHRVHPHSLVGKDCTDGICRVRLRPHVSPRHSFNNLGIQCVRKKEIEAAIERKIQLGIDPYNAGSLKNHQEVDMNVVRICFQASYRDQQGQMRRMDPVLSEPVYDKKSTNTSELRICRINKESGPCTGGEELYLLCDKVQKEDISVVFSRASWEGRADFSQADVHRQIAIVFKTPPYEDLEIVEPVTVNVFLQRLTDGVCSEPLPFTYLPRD
T2 sequence 2: T1 sequence

Test [3] deals with C-Rel subunit;p50 subunit (Homo sapiens;Homo sapiens, UniProt Q04864;P19838 1-285;7-356).
For test [4], the target named is T3, C-Rel subunit;p52 subunit (Homo sapiens;Homo sapiens, UniProt Q04864;Q00653 1-285;4-332).
T3 sequence 1: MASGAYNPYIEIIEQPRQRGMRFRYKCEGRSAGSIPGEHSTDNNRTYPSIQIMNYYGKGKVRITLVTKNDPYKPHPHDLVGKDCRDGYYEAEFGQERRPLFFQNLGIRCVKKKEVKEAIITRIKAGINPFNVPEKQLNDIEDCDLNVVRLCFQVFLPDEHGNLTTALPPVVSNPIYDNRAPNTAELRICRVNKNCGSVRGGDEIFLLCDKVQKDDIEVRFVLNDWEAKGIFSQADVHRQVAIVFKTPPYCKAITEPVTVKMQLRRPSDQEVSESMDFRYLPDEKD
T3 sequence 2: T1 sequence

p50p50 homodimer, sequence (P19838 7-356): as the sequence (P19838 7-356, chain 2 of 2) above
RELARELA (p65 homodimer), sequence (Q04206 1-307): as the sequence (Q04206 1-307, chain 1 of 2) above

On to AGAATGACCCC, for which the binding signal was -0.278 z-score in the test with RELARELA (p65 homodimer); -0.204 z-score with p50p50 homodimer; -0.112 z-score in the test with p52p52 homodimer; -0.177 z-score in test [1]; -0.287 z-score in test [2]; -0.428 z-score with RELB subunit;p50 subunit. In addition, the binding signal in the test with RELB subunit;p52 subunit was -0.388 z-score; in test [3], -0.442 z-score; in test [4], -0.311 z-score.
Take AAGTACATCCC: the binding signal in the test with RELARELA (p65 homodimer) is 0.78 z-score; with p50p50 homodimer, -0.756 z-score; in the test with p52p52 homodimer, -0.37 z-score; in [1], -0.432 z-score; in [2], -0.425 z-score; with RELB subunit;p50 subunit, -0.551 z-score. The binding signal in the test with RELB subunit;p52 subunit is -0.549 z-score; in [3], -0.042 z-score; in test [4] it was -0.446 z-score.
As to AGAATTGTCCC, the binding signal was 0.95 z-score with RELARELA (p65 homodimer); 0.906 z-score with p50p50 homodimer; 0.873 z-score in the test with p52p52 homodimer; 0.803 z-score in test [1]; 0.85 z-score in test [2]; 0.82 z-score with RELB subunit;p50 subunit. Further, the values for the binding signal (with RELB subunit;p52 subunit; in test [3]; in [4]) were 0.675 z-score, 0.87 z-score and 0.604 z-score, respectively.
Turning to CAGATACTCCC, the binding signal in the test with RELARELA (p65 homodimer) was -0.1 z-score; with p50p50 homodimer, -0.181 z-score; with p52p52 homodimer it was -0.309 z-score; in test [1] it was -0.154 z-score; in [2], -0.498 z-score; with RELB subunit;p50 subunit it was -0.145 z-score. Besides, the binding signal with RELB subunit;p52 subunit was -0.637 z-score; in test [3], -0.312 z-score; in test [4], -0.374 z-score.
In the case of AGGTTACCCCT, the binding signal in the test with RELARELA (p65 homodimer) is -0.124 z-score; with p50p50 homodimer it was 0.813 z-score; in the test with p52p52 homodimer, 0.514 z-score; in [1], 0.468 z-score; in test [2], 0.804 z-score; in the test with RELB subunit;p50 subunit, 0.84 z-score. Further, the values for the binding signal (with RELB subunit;p52 subunit; in test [3]; in test [4]) were 1.36 z-score, 0.567 z-score and 0.609 z-score, respectively.
On to CAAATTCCCCC, for which the binding signal was 2.31 z-score in the test with RELARELA (p65 homodimer); 1.64 z-score with p50p50 homodimer; 2.63 z-score with p52p52 homodimer; 2.41 z-score in test [1]; 2.32 z-score in [2]; 2.69 z-score with RELB subunit;p50 subunit. Moreover, the binding signal came out at 2.35 z-score with RELB subunit;p52 subunit, 1.89 z-score in [3] and 2.65 z-score in [4].
On to GAATACTCCCC, for which the binding signal with RELARELA (p65 homodimer) stood at 0.403 z-score; with p50p50 homodimer, 0.933 z-score; with p52p52 homodimer, 0.502 z-score; in test [1], 0.707 z-score; in [2], 0.752 z-score; with RELB subunit;p50 subunit, 0.8 z-score. For the same sequence, the binding signal in the test with RELB subunit;p52 subunit was 0.628 z-score; in [3], 0.806 z-score; in [4], 0.479 z-score.
CGGGGCACCCC: the binding signal with RELARELA (p65 homodimer) was found to be 0.313 z-score; in the test with p50p50 homodimer it was 0.323 z-score; in the test with p52p52 homodimer it was 1.21 z-score; in [1], 0.7 z-score; in test [2], 1.06 z-score; with RELB subunit;p50 subunit it was 0.451 z-score. For the same sequence, the binding signal in the test with RELB subunit;p52 subunit was 1.1 z-score; in test [3], 0.899 z-score; in test [4], 1.43 z-score.
As to AAGAATTTCCT, the binding signal was 1.63 z-score with RELARELA (p65 homodimer); -0.591 z-score in the test with p50p50 homodimer; -0.35 z-score with p52p52 homodimer; -0.206 z-score in test [1]; -0.329 z-score in [2]; -0.672 z-score in the test with RELB subunit;p50 subunit. Moreover, the binding signal with RELB subunit;p52 subunit is -0.375 z-score; in [3], 0.0204 z-score; in test [4], -0.227 z-score.
For the sequence AAAGAAGTCCT, the binding signal was -0.118 z-score with RELARELA (p65 homodimer); -0.972 z-score with p50p50 homodimer; -0.456 z-score with p52p52 homodimer; -0.815 z-score in test [1]; -0.873 z-score in test [2]; -0.926 z-score with RELB subunit;p50 subunit. In addition, the binding signal with RELB subunit;p52 subunit is -0.875 z-score; in test [3] it was -0.558 z-score; in test [4], -0.645 z-score.
Turning to GGGTTACTCCC, the binding signal with RELARELA (p65 homodimer) turned out to be 0.497 z-score; with p50p50 homodimer it was 0.249 z-score; in the test with p52p52 homodimer it was 1.29 z-score; in test [1] it was 0.568 z-score; in [2], 0.789 z-score; with RELB subunit;p50 subunit, 0.354 z-score. Also, the binding signal is 0.378 z-score in the test with RELB subunit;p52 subunit, 0.398 z-score in [3] and 0.657 z-score in test [4].
On to AAATATCTCCC, for which the binding signal was 0.144 z-score with RELARELA (p65 homodimer); 0.445 z-score in the test with p50p50 homodimer; 0.105 z-score with p52p52 homodimer; 0.12 z-score in [1]; -0.105 z-score in [2]; 0.365 z-score with RELB subunit;p50 subunit. Also, the binding signal with RELB subunit;p52 subunit is 0.153 z-score; in [3], -0.0256 z-score; in [4] it was -0.0762 z-score.
Take AGGAAACTCCT: the binding signal with RELARELA (p65 homodimer) is 2.04 z-score; with p50p50 homodimer it was -0.999 z-score; in the test with p52p52 homodimer it was -0.404 z-score; in test [1], -0.105 z-score; in test [2] it was -0.54 z-score; with RELB subunit;p50 subunit it was -0.699 z-score. Moreover, the binding signal with RELB subunit;p52 subunit was -0.839 z-score; in test [3] it was -0.168 z-score; in [4], -0.211 z-score.
As for CGGTTGCTCCT, the binding signal was -0.357 z-score with RELARELA (p65 homodimer); -1.5 z-score with p50p50 homodimer; -0.686 z-score with p52p52 homodimer; -0.927 z-score in test [1]; -0.989 z-score in [2]; -1.09 z-score with RELB subunit;p50 subunit. The binding signal in the test with RELB subunit;p52 subunit is -0.904 z-score; in [3], -1.44 z-score; in [4], -1 z-score.
As to AGGTATACCCT, the binding signal was -0.0429 z-score with RELARELA (p65 homodimer); -0.139 z-score with p50p50 homodimer; -0.102 z-score in the test with p52p52 homodimer; -0.262 z-score in test [1]; -0.241 z-score in test [2]; -0.242 z-score in the test with RELB subunit;p50 subunit. Besides, the binding signal with RELB subunit;p52 subunit is -0.17 z-score; in test [3], -0.467 z-score; in test [4] it was -0.258 z-score.
